Shiga inhibitor: A qHTS for Small Molecule Inhibitors of Shiga Toxin. Vero cells, Shiga toxin protein synthesis inhibition reporter. inhibition, % at 38.7 µM. 290,000 tested, 9.2% active. AID 2315, 2010; in the data active = inhibition mostly above about 28%, no sharp cut-off; inactive = mostly below about 43%
Cycloheximide cs: Cycloheximide Counterscreen for Small Molecule Inhibitors of Shiga Toxin | cell reporter, cycloheximide protein synthesis inhibition counterscreen | 300,000 tested, 12% active | max response, %; in the data active = max response mostly above about 13%, no sharp cut-off; inactive = mostly below about 14%; also: read at 38.3 µM for the half of the compounds with a filed dose
Pf growth 96h: Primary qHTS for delayed death inhibitors of the malarial parasite plastid, 96 hour incubation; 320,000 tested, 6.9% active; Potency, µM (highest dose often 28.7 µM), actives largely listed as inhibitors; P. falciparum luciferase reporter growth, 96 h; AID 504834, 2011
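Delayed-death screen, second-generation endpoint: infected erythrocytes, 2% hematocrit, 0.05% parasitemia final; 96 hours at 37 C, 5% CO2; luciferase detection reagent; luminescence decrease equals reduced growth.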
Giardia FBPA inh: qHTS Assay for Inhibitors of Fructose-1,6-bisphosphate Aldolase from Giardia Lamblia | A8B2U2 | Potency, µM (titrated, usually from 59.6 µM), usual class: inhibitors | AID 2451, 2010 | purified Giardia FBPA | 290,000 tested, 0.71% active; also: nearly all actives have a fitted effect of over 55% in size
Target sequence (A8B2U2 whole entry, looked up): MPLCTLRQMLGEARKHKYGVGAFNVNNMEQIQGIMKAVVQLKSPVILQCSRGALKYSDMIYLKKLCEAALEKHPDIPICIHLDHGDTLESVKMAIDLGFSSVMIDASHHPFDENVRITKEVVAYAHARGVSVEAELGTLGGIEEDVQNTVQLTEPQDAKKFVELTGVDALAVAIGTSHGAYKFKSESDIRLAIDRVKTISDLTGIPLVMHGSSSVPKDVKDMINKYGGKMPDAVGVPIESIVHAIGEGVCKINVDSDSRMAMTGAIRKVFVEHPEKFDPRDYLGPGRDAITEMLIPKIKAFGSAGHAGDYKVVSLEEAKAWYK
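Giardia FBPA (40 nM reagent) was preincubated 10 min at RT with compound (up to 57.5 uM final), then substrate plus GAPDH/TPI/NAD/arsenate coupling system with diaphorase/resazurin was added; resorufin fluorescence (525/598 nm) was read after 20 min.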
NS1 function inh: qHTS Assay for Inhibitors of Influenza NS1 Protein Function; 270,000 tested, 0.4% active; Potency, µM (top dose mostly 46.1 µM); calls by dose curve; also: actives are rising curves; nearly all actives have a fitted effect of over 50% in size
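Read-out: OD600 growth recovery of NS1-expressing budding yeast. Cells grown overnight at 30C in -URA glucose medium, washed, resuspended and diluted 1:100 in 2% galactose assay medium, pH 6.0. Same strain lacking NS1 served as positive control.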
Pf growth 48h: Primary qHTS for delayed death inhibitors of the malarial parasite plastid, 48 hour incubation; Potency, µM (top dose mostly 28.7 µM), hits mostly inhibitors; P. falciparum luciferase growth in erythrocytes, 48 h; 310,000 tested, 5.9% active
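Compounds are pin-transferred into medium, infected erythrocytes (2% hematocrit, 0.1% parasitemia final) are added, and plates sit one parasite generation at 37 C in 5% CO2. Detection reagent is then added and luminescence measured.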
Numbers stand for hits; . = inactive; ? = inconclusive; / = not tested or not shown. Compounds with a hit are over-represented: about 21% of the library has one in this group of screens. Unless noted, calls follow the shape of the dose curve; as a rule, active = well fitted curve in the direction sought with a large enough effect; inconclusive = small, poorly fitted or top-dose-only effect, or another doubt; inactive = no such curve, though single readings can be large; an effect the other way counts as inactive or inconclusive.

SMILES | Shiga inhibitor | Cycloheximide cs | Pf growth 96h | Giardia FBPA inh | NS1 function inh | Pf growth 48h
S=C(c1ccc(-c2ccc(Cl)c(Cl)c2)o1)N1CCOCC1 | 96 | 62 | . | . | . | .
O=C(/C=C/c1ccccc1Cl)N(Cc1ccc(Cl)cc1)C1CCS(=O)(=O)C1 (centres undefined) | . | . | ? | . | ? | .
Clc1ccccc1-c1cncnc1NCCN1CCOCC1 | / | / | / | . | / | /
COc1ccc(-n2cnc3cc(NC(=O)c4ccco4)ccc32)cc1 | . | . | 2.33µM | . | . | /
Cc1cc(C)c2c(N)c(-c3nc4ccccc4[nH]3)sc2n1 | 81 | 45 | . | . | . | .
CCc1nnc(NC(=O)CSc2ncc(-c3ccccc3)n2C)s1 | 102.0 | 54.3 | . | . | / | .
CCn1c(SCc2nc3ccccc3c(=O)[nH]2)nc2ccccc2c1=O | . | . | / | . | . | ?
COc1ccccc1C(C)NC(=O)c1ccccc1SCC(=O)N1CCCC1 (centres undefined) | / | / | . | / | / | .
Cc1cc(C)c2nc(NNC(=O)c3ccc(S(=O)(=O)N4CCCC(C)C4)cc3)sc2c1 (centres undefined) | . | . | 2.3µM | ? | . | ?
CC(C(=O)NCC1CCCCC1)N1CCN(S(=O)(=O)c2cccs2)CC1 (centres undefined) | / | / | ? | / | / | 9.3µM
O=C(NCCCO)c1cc2c(cn1)[nH]c1ccccc12 | . | 26.8 | . | . | . | .
COc1cc(-c2cc(C(=O)NCc3ccc(S(N)(=O)=O)cc3)c3ccccc3n2)cc(OC)c1OC | . | . | ? | . | . | ?
O=C(NC1CCCc2ccccc21)c1cn2ccccc2n1 (centres undefined) | . | 19.0 | . | . | / | .
C=CCN(C(=O)Cc1cccs1)c1nc(-c2ccc(S(C)(=O)=O)cc2)cs1 | 72.8 | 20.9 | . | . | . | .
CC(SCc1nc2sc3c(c2c(=O)[nH]1)CCCC3)C(=O)Nc1ccccn1 (centres undefined) | / | / | . | / | / | ?
CC1CCCCN1S(=O)(=O)c1ccc(NC(=O)c2ccco2)cc1 (centres undefined) | . | . | 13.1µM | . | . | /
CCOC(=O)C1(Cc2cccc(OC)c2)CCCN(C(=O)c2ccccc2C)C1 (centres undefined) | 116 | 59 | . | . | . | .
O=C(NCC1(N2CCOCC2)CCCCC1)c1ccc(Cl)c(S(=O)(=O)NCc2ccco2)c1 | . | . | . | . | . | 6.6µM
Cn1cnc([N+](=O)[O-])c1Sc1ncnc2nc[nH]c12 | . | . | ? | . | . | ?
CCN(CC)c1ccc(/C=C(/C#N)c2nc3ccc(C)cc3[nH]2)c(OC(C)C)c1 | . | 14.7 | 10.4µM | . | . | ?
NCC1O[C@@H](O[C@H]2C(O)C(O[C@@H]3C(O[C@H]4OC(CO)C(O)C(O)C4N)C(N)CC(N)[C@H]3O)O[C@@H]2CO)C(N)C(O)C1O (some centres undefined) | / | / | / | . | / | /
CC1(C)OC(=O)C=C[C@]2(C)[C@H]3CC[C@@]4(C)[C@H](C(=O)O)OC(=O)[C@H]5O[C@]54[C@]3(C)C(=O)C[C@@H]12 | / | / | . | / | / | .
NC(=O)c1cc(S(=O)(=O)Nc2ccc(OC(F)(F)F)cc2)cs1 | . | . | ? | . | . | 13.1µM
CCOC(=O)/C(=N\Nc1ccccc1)N1CC1 | . | 19 | . | . | . | .
CC(=O)OCC(=O)C1CCC2C3CC=C4CC(O)CC[C@@]4(C)C3CC[C@]12C (some centres undefined) | / | / | / | . | / | /
COc1ccc([C@@H]2[C@@H]3C(=O)N(C(C)(C)C)C(=O)[C@@H]3[C@]3(Cc4ccc(Cl)cc4)C(=O)N(c4ccc(Br)cc4)C(=O)N23)cc1 | . | . | ? | . | . | ?
c1ccc(Cc2nn3c(COc4ccccc4)nnc3s2)cc1 | 60.2 | 13.2 | / | . | . | .
CC1CCN(C(=O)CSCC(=O)Nc2nc(-c3cccs3)cs2)CC1 | 44.9 | 10.3 | ? | . | . | .
O=C(CSc1nnc(CNC(=O)c2ccco2)o1)Nc1ccc(F)cc1 | . | . | 10.4µM | / | . | .
CC1Oc2ccccc2N(CC(=O)Nc2ccc3c(c2)OCCO3)C1=O (centres undefined) | . | 44.3 | 11.7µM | . | . | .
